An excerpt weighted towards active compounds, which were near 2.5% of everything screened.
MEKK2 mut-MEK5 = signal of MEK5 binding to mutant human MEKK2 PB1 domain. bead flow cytometry, Alexa488-MEK5 binding to MEKK2 mutant. AID 1530. percent response, % at 10 µM. 0.35% of 290,000 active; in the data active = percent response above about 24%, passing the limit was not always enough
MEKK2wt PB1 HTS = raises or lowers MEK5 binding to wildtype human MEKK2 PB1 domain | 1.1% of 290,000 active | bead flow cytometry, Alexa488-MEK5 binding to MEKK2 WT; actives lie on both sides | Q9Y2U5 | AID 1531 | binding response (% of control), % at 10 µM; in the data active = binding response below about 67% or above about 130%
MEKK3 PB1 HTS = MEKK3-MEK5 PB1 interaction, increase or decrease | Q99759 | bead-based flow cytometry, Alexa488-MEK5 binding to MEKK3; actives lie on both sides; 0 = blocked by unlabeled MEK5, 100 = vehicle | binding response (% of control), % at 10 µM | 1.4% of 290,000 active;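 active = binding response more than 3 SD above or below the average of its plate-row segment, actives on both sides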;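 also: Alexa488 bead fluorescence after subtracting the streptavidin-only scavenger bead signal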
Target sequence (Q99759 whole entry, looked up): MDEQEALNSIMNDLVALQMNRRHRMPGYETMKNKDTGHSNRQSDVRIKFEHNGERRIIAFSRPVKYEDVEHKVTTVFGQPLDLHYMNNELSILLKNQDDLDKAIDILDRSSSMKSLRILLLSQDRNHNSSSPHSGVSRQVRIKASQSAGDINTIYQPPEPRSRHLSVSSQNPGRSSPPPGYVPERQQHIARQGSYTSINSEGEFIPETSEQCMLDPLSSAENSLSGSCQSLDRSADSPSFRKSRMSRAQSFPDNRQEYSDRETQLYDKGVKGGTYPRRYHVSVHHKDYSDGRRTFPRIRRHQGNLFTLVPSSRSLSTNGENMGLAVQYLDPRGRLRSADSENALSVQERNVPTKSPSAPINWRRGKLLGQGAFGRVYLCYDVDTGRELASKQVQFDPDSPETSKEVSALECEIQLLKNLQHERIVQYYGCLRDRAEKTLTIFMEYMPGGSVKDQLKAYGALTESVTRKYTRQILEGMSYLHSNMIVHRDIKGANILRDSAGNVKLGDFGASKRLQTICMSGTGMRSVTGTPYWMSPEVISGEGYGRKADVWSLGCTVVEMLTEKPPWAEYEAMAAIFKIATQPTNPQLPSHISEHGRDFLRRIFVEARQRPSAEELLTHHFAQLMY
Rce1 inh = inhibitors of yeast Ras-converting enzyme. yeast membranes, quenched prenylated peptide cleavage fluorescence. Q03530. 0.27% of 290,000 active. calls only;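 active = fall in fluorescence gain of 50% or more versus controls, with final raw signal at or below 3038400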;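 also: plate controls were neutral control wells for no effect and wells lacking membranes for full effect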
UBC13 polyUb = inhibitors of human UBC13 polyubiquitin chain formation | P61088 | TR-FRET | inhibition, % at 20 µM | 0.47% of 330,000 active; in the data active = inhibition above about 45%, passing the limit was not always enough
MEKK2wt confirm = raises or lowers MEK5 binding to wildtype human MEKK2, retest. shares compounds with MEKK3 PB1 HTS. bead flow cytometry, Alexa488-MEK5 binding to MEKK2 WT; actives lie on both sides. binding response (% of control), % at 10 µM. 2.4% of 5,900 active. AID 1892; in the data active = binding response below about 16% or above about 210%; inactive = in between
MEKK2mut-MEK5 = signal of MEK5 binding to mutant human MEKK2, retest; 2% of 5,900 active; bead flow cytometry, Alexa488-MEK5 binding to MEKK2 mutant; shares compounds with MEKK3 PB1 HTS; percent response, % at 10 µM; in the data active = percent response mostly above about 71%, no sharp cut-off; inactive = mostly below about 38%;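 also: higher means compound restores mutant binding toward wildtype level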
MEKK3-MEK5 inh = confirmation of inhibitors of MEK5 binding to human MEKK3; shares compounds with MEKK3 PB1 HTS; bead flow cytometry, Alexa488-MEK5 binding to MEKK3; active compounds read low; binding response (% of control), % at 10 µM; 1.8% of 5,900 active; AID 1894;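 active = binding response below 72% of control, or above a set upper limit, though filed actives all read lower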;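 also: 100% = DMSO only wells and 0% = binding blocked by excess unlabeled MEK5; lower values mean stronger disruption of MEK5 binding to MEKK3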
Starred values were filed as active, the others as inactive; i = inactive; ? = inconclusive; . = not tested or not shown; [ ] = dose if it differs, or a comment.

SMILES	MEKK2 mut-MEK5	MEKK2wt PB1 HTS	MEKK3 PB1 HTS	Rce1 inh	UBC13 polyUb	MEKK2wt confirm	MEKK2mut-MEK5	MEKK3-MEK5 inh
CCc1cccc2c(C(=O)C(NCCCOC)c3ccccc3)c[nH]c12 (configuration not stated)	21	115	101	i	28	.	.	.
S=C(N/N=C/c1cccc2ccccc12)Nc1cccc(Cl)c1	-2	103	103	i	7	.	.	.
Cc1cccn2c(NC(=O)c3cccs3)c(-c3ccccc3)nc12	1	107	138*	i	10	101	3	104
CC1(C)Cc2c(c(-c3ccco3)nc3sc4c(NCC5CCCO5)ncnc4c23)CO1 (configuration not stated)	0	102	143*	i	5	104	8	102
CN(C)S(=O)(=O)c1cccc(NC(=O)CSc2nc3ccccc3n2-c2ccccc2)c1	-1	110	153*	i	5	104	-3	104
CCC(CC)C(=O)Nc1cc(C(=O)OC)ccc1C(=O)OC	1	113	194*	i	5	97	-1	105
Cc1ccc(-c2[nH][nH]c(=O)c(=O)c2N=Nc2ccccc2)cc1	1	103	105	i	-24	.	.	.
O=C(CCc1ccc(S(=O)(=O)NC2CCCCC2)cc1)Nc1ccccc1	8	100	105	i	7	.	.	.
CCC(C)NCCOCCOc1ccc(F)cc1 (configuration not stated)	-21	3.0*[inhibitor]	2.0*[inhibitor]	i	-11	101	-3	99
CCCC(=O)Nc1sc2c(c1C(=O)OCC)CC(C)(C)OC2	-8	83	87	i	-1	.	.	.
Cc1c(N2C(=O)C(=O)/C(=C(/O)c3ccc(Cl)cc3)C2c2ccccc2)c(=O)n(-c2ccccc2)n1C (configuration not stated)	0	105	135*	i	-25	97	-5	96
COc1ccc2sc(N(CCCN(C)C)C(=O)c3nc4ccccc4s3)nc2c1	25	195*	111	i	14	166	38	104
CCc1ccc(NC(=O)Cc2cn(C)c3ccccc23)cc1	0	106	104	i	-4	.	.	.
Cc1nc(Nc2nc(CSc3nc4ccccc4[nH]3)cc(=O)[nH]2)nc2ccccc12	-1	96	92	i	-12	.	.	.
C=CCNc1cc(N2CCCC2)ccc1[N+](=O)[O-]	-8	103	113	i	-41	.	.	.
COc1ccc(-c2ccnc(SCC(=O)c3ccc(OC)c(OC)c3)n2)cc1	0	103	132*	i	-5	99	0	103
Cn1c(=O)c2c(ncn2CC(=O)N2CCN(C(=O)c3ccco3)CC2)n(C)c1=O	-9	50*[inhibitor]	85	i	2	107	8	109
COc1ccc(F)cc1C(=O)C1CCCN(Cc2c(C)n(C)n(-c3ccccc3)c2=O)C1 (configuration not stated)	-9	89	102	i	8	.	.	.
Cc1cccc(S(=O)(=O)NC(Cc2c[nH]c3ccccc23)C(=O)O)c1 (configuration not stated)	0	109	131*	i	-11	98	0	100
CCN(CC)CC(=O)Nc1ccc2c(c1)Nc1ccccc1CC2	13	135*	109	i	19	147	30	112
Cc1noc(C(=O)Nc2cccc(O)c2)c1Cl	3	100	104	i	-1	.	.	.
Cc1csc(N2CCN(c3cc4c(cc3Cl)nc(-c3ccncc3)n4CCCN3CCCC3)CC2)n1	22	147*	102	i	40	164	51	107
O=C(Nc1ccccn1)c1cc2cc([N+](=O)[O-])ccc2s1	79*	103	106	i	-20	105	8	106
COc1ccc(NC(=O)c2ccc(=O)[nH]c2)cc1S(=O)(=O)N1CCOCC1	.	.	.	.	4	.	.	.
COc1ccc(OCC(=O)Nc2ccc3c(c2)nc(CN2CCCC2)n3C)cc1	4	102	98	i	5	.	.	.
SMILES	MEKK2 mut-MEK5	MEKK2wt PB1 HTS	MEKK3 PB1 HTS	Rce1 inh	UBC13 polyUb	MEKK2wt confirm	MEKK2mut-MEK5	MEKK3-MEK5 inh
CCc1ccc(C2=NN(CCC(=O)NC3CC3)C(=O)CC2)cc1	0	106	144*	i	6	98	-12	101
CC1=[N+](C)c2ccc3ccccc3c2C1(C)C	71*	.	89	i	-43	88	5	91
CCSc1ncc(Cl)c(C(=O)Nc2ccc(S(=O)(=O)Nc3ncccn3)cc2)n1	2	101	101	i	3	.	.	.
COc1ccc(-c2ccc(/C=C3/C(=N)N4C=CSC4=NC3=O)o2)c([N+](=O)[O-])c1	-1	97	134*	i	.	95	-4	94
COC(=O)CSc1nnc2cc(C)c3ccccc3n12	-12	41*[inhibitor]	46*[inhibitor]	i	22	100	-4	99
O=[N+]([O-])c1cc(C(F)(F)F)cc([N+](=O)[O-])c1NCCCNc1ccc([N+](=O)[O-])c2cccnc12	0	102	68*[inhibitor]	i	-21	105	2	101
Cc1ccc(Nc2c(N)c(=O)oc3ccccc23)cc1	4	0.0*[inhibitor]	0.0*[inhibitor]	i	16	101	2	98
COC(=O)c1ccc(C2C(Oc3ccc(OC)cc3)C(=O)N2CCc2ccc(OC)c(OC)c2)cc1 (configuration not stated)	1	109	157*	i	-5	104	4	104
O=C(O)c1cc(S(=O)(=O)N2CCOCC2)c[nH]1	.	.	.	.	-4	.	.	.
CS(=O)(=O)N1CCN(C(=O)COc2ccc3ccccc3c2)CC1	29	113	132*	i	1	100	-7	105
Cc1cc(Nc2ccc(Cl)cc2)nc(-c2ccccc2O)n1	28*	140*	110	i	?	127	9	105
CC(OC(=O)c1cc(=O)c2cc(Cl)ccc2o1)C(=O)N1CCCC1 (configuration not stated)	.	.	.	.	2	.	.	.
O=C1c2cccnc2C(Nc2ccc(Cl)cc2)N1Cc1cccs1 (configuration not stated)	-16	54*[inhibitor]	75*[inhibitor]	i	8	108	7	104
CC[N+]1(CC)CC2=Cc3c(ccc4ccccc34)C(C)C2C1 (configuration not stated)	4	109	96	i	-9	.	.	.
CCCCNCC1C(Oc2ccc(Cl)cc2)C(=O)N1c1ccccc1C (configuration not stated)	1	125	123	i	13	.	.	.
